Assay results as given in PubChem BioAssay (NCATS).
Unmarked numbers belong to inactive results. How the calls were made is not given here.
Potency means the concentration at half of the fitted maximal effect.

Each molecule was assayed on HIV-1 nucleocapsid protein NCp7 (binding to TG oligonucleotide) (assay: HIV Nucleocapsid (AID 346;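 further: potency is for inhibitors that block NC binding and lower polarization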)). Details: HIV-1 NC / fluorescein-TGTGTGTG probe, fluorescence polarization.
Outline: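 Fluorescence polarization binding of 100 nM HIV-1 NC to 10 nM fluorescein-labelled TG4xF oligonucleotide. Buffer was Hepes pH 7.5 with 250mM NaCl, 1uM ZnCl2, TCEP and 2-mercaptoethanol. Compounds were incubated 1 hr at room temperature before the read.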
With `CN(Cc1ccco1)c1cc(-c2cccc(C#N)c2)ncn1` the Potency was > 20 µM. In the case of `COc1ccc(-n2c(=O)c(-c3cn(C)c4ccccc34)nc3cnc(N4CCOCC4)nc32)cc1`, the Potency is reported as > 20 µM. `O=c1c(-c2ccc(F)cc2)nc2cnc(Nc3ccccc3)nc2n1Cc1cccs1` was tested, and the Potency was > 4 µM. For `c1csc(CNc2ccnc(-c3ccc4c(c3)OCO4)n2)c1`, the Potency was > 20 µM. `c1nc(N2CCNCC2)c2cc(-c3ccc4c(c3)OCO4)ccc2n1` was tested, and the Potency was > 20 µM. `O=C(Nc1cccc(F)c1)N1CCCC2(CCN(C(=O)c3cc(C(F)(F)F)cc(C(F)(F)F)c3)CC2)C1` was tested, and the Potency was > 20 µM. In the case of `Clc1ccccc1-c1cc(NCc2cccnc2)ncn1`, the Potency is reported as > 20 µM. In the case of `O=c1c(-c2ccc(Cl)cc2)nc2cnc(N3CCNCC3)nc2n1Cc1ccc(F)cc1`, the Potency is reported as > 20 µM. With `O=C(c1ccncc1)N1CCC2(CC1)CCN(c1ccccn1)CC2` the Potency was > 20 µM. For `Cn1c(=O)c(-c2cc(F)cc(F)c2)nc2cnc(N3CCNCC3)nc21`, the Potency was > 20 µM. `Cc1noc(C)c1-c1nccc(N2CCOCC2)n1` was tested, and the Potency was > 20 µM. In the case of `O=c1c(-c2ccccc2)nc2cnc(Nc3ccccc3)nc2n1Cc1cccs1`, the Potency is reported as > 20 µM. In the case of `COc1cccc(-c2nc(NC3CC3)c3ccccc3n2)c1`, the Potency is reported as > 20 µM. With `CS(=O)(=O)Nc1cccc(-c2nc(N3CCOCC3)c3ccccc3n2)c1` the Potency was > 20 µM. For `COc1ncc2nc(-c3cc(F)cc(F)c3)c(=O)n(CCC#N)c2n1`, the Potency was > 20 µM. `O=C(c1cccc(F)c1)N1CCC[C@@]2(CCN(C(c3ccccc3)c3ccccc3)C2)C1` was tested, and the Potency was > 20 µM. With `N#CCCn1c(=O)c(-c2cccc(C#N)c2)nc2cnc(Oc3ccccc3)nc21` the Potency was > 20 µM. In the case of `COc1ccc(-c2nc3cnc(OC)nc3n(CCc3ccccc3)c2=O)cc1`, the Potency is reported as > 20 µM. `COc1cccc(Cn2c(=O)c(-c3cc(F)cc(F)c3)nc3cnc(OC)nc32)c1` was tested, and the Potency was > 20 µM. For `N#Cc1ccc(CN2CC3(CCN(C(=O)c4cccc(F)c4)CC3)C2)cc1`, the Potency was > 20 µM. `Cc1cnc(CNc2ncnc3ccc(-c4c(C)noc4C)cc23)cn1` was tested, and the Potency was > 20 µM. With `CN(C)c1ncc2nc(CCc3ccccc3)c(=O)n(CCC#N)c2n1` the Potency was > 20 µM. In the case of `COc1cccc(-c2ccc3ncnc(Nc4ccccc4)c3c2)c1`, the Potency is reported as > 20 µM. `O=C(Nc1cccc(F)c1)N1CC[C@@]2(CCCN(C(=O)c3ccco3)C2)C1` was tested, and the Potency was > 20 µM. `O=C(c1csnn1)N1CCC2(CCCN(c3ccccc3)C2)CC1` was tested, and the Potency was > 20 µM. In the case of `FC(F)(F)c1ccccc1-c1nc(N2CCNCC2)c2ccccc2n1`, the Potency is reported as > 20 µM. `CC(C)NC(=O)N1CC[C@@]2(CCCN(C(=O)c3cccn3C)C2)C1` was tested, and the Potency was > 20 µM. With `O=c1c(-c2cccs2)nc2cnc(N3CCNCC3)nc2n1C1CC1` the Potency was > 20 µM. In the case of `COc1ccccc1CNc1ncncc1-c1ccccc1C`, the Potency is reported as > 20 µM. In the case of `COCCn1c(=O)c(-c2cn(C)c3ccccc23)nc2cnc(OCc3ccccc3)nc21`, the Potency is reported as > 20 µM. For `N#Cc1cccc(-c2nccc(NCc3cccnc3)n2)c1`, the Potency was > 20 µM. In the case of `CN1CCN(c2cc(-c3ccc(N(C)C)cc3)ncn2)CC1`, the Potency is reported as > 20 µM. In the case of `CN(C)c1ccc(-c2cncnc2Nc2ccccc2)cc1`, the Potency is reported as > 20 µM. `O=C(Oc1ccccc1)N1CCC[C@@]2(CCN(c3ccccn3)C2)C1` was tested, and the Potency was > 20 µM. For `O=c1cnc2cnc(Oc3ccccc3)nc2n1Cc1ccc(F)cc1`, the Potency was > 20 µM. In the case of `O=C(Nc1ccccc1)N1CCCC2(CCN(C(=O)c3cnccn3)CC2)C1`, the Potency is reported as > 20 µM. For `O=C(c1cnccn1)N1CCC2(CCCN(c3ccncc3)C2)CC1`, the Potency was > 20 µM. For `COc1ccc(CNc2ncnc3ccc(-c4ccccc4C#N)cc23)c(OC)c1`, the Potency was > 20 µM. For `O=c1c(-c2ccc(F)cc2)nc2cnc(N3CCOCC3)nc2n1Cc1ccc(F)cc1`, the Potency was > 20 µM.
